Assay results taken from PubChem BioAssay (NCI).
Several values for one entry are separate records, joined by “and”; a condition that tells them apart may be missing. Identical values can stand only once. Compounds without any hit were thinned out: in the full panel of roughly 79,000, 15% have a hit. Where a structure was tested more than once in an assay, its records may differ in their call. Activity calls are given as the source filed them. Rule as the data show it: active = growth inhibition above about 70%; inactive = the rest.

Legend:
[1] = NCI Yeast Anticancer Drug Screen. Data for the wt1 strain (AID 149);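 also: 0% = growth of vehicle-treated wt1 cultures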; conditions: S. cerevisiae wt1 strain (SPY 50644) growth inhibition, stronger effect = higher value
Summary of the method: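 The wt1 strain was treated with compounds, and growth was compared with vehicle-treated cultures to give inhibition.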

[2] = NCI Yeast Anticancer Drug Screen. Data for the mgt1 strain (AID 153); conditions: S. cerevisiae mgt1 mutant growth inhibition, stronger effect = higher value
Summary of the method: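 Growth inhibition relative to vehicle controls was scored for the mgt1 yeast strain after compound exposure.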

[3] = NCI Yeast Anticancer Drug Screen. Data for the rad50 strain (AID 155);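 also: 0% = growth of vehicle-only cultures of the same strain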; conditions: S. cerevisiae rad50 strain growth inhibition, stronger effect = higher value
Summary of the method: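 Cells are treated with compound, grown, and their growth is then scored against vehicle-only cultures of the same repair-deficient yeast strain.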

[4] = NCI Yeast Anticancer Drug Screen. Data for the mec2-1 strain (AID 157); conditions: S. cerevisiae mec2-1 strain, stronger effect = higher value
Summary of the method: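 Growth inhibition is read against vehicle-treated controls after compound exposure of the mec2-1 yeast strain, which is defective in DNA damage repair or cell cycle control.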

[5] = NCI Yeast Anticancer Drug Screen. Data for the rad14 strain (AID 159);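 also: 0% = growth of vehicle-treated control cultures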; conditions: S. cerevisiae rad14 strain growth inhibition, stronger effect = higher value
Summary of the method: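 Readout: yeast growth inhibition, referenced to vehicle-only cultures. Strain bears a defined alteration in DNA damage repair.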

[6] = NCI Yeast Anticancer Drug Screen. Data for the sgs1 mgt1 strain (AID 161);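 also: 0% = growth of cultures given vehicle only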; conditions: S. cerevisiae sgs1 mgt1 strain, stronger effect = higher value
Summary of the method: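 Yeast cells carrying a defined DNA-repair defect were exposed to test compounds. Growth inhibition was measured relative to vehicle-treated controls.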

[7] = NCI Yeast Anticancer Drug Screen. Data for the CLN2oe strain (AID 163);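 also: 0% = growth of vehicle-only control cultures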; conditions: S. cerevisiae CLN2oe strain, stronger effect = higher value
Summary of the method: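 Compound-treated yeast; growth vs vehicle ctrl = % inhibition. Genetically altered strain (cell-cycle control).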

[8] = NCI Yeast Anticancer Drug Screen. Data for the cln2 rad14 strain (AID 165);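 also: 0% = growth equal to vehicle treated cultures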; conditions: S. cerevisiae cln2 rad14 strain, stronger effect = higher value
Summary of the method: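 Growth inhibition, relative to vehicle-treated controls, is the read-out. The test organism is a yeast strain with defined genetic alterations, cln2 rad14.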

[9] = NCI Yeast Anticancer Drug Screen. Data for the bub3 strain (AID 167); conditions: S. cerevisiae bub3 mutant strain, stronger effect = higher value
Summary of the method: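 Part of a panel of yeast mutants defective in DNA damage repair or cell cycle regulation. Each strain is grown with compound, and inhibition is calculated relative to solvent-treated cultures.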

[10] = NCI Yeast Anticancer Drug Screen. Data for the wt2 strain (AID 169);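 also: 0% = growth of vehicle-treated yeast cultures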; conditions: S. cerevisiae wt2 strain growth inhibition, stronger effect = higher value
Summary of the method: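 Compound exposure of yeast; growth compared with vehicle controls; inhibition reported.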

[11] = NCI Yeast Anticancer Drug Screen. Data for the mlh1 strain (AID 171);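 also: 0% = growth of vehicle-treated control cultures of the same strain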; conditions: S. cerevisiae mlh1 strain growth inhibition, stronger effect = higher value
Summary of the method: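 Compounds are applied to a genetically altered yeast strain, and its growth is compared with that of vehicle-treated cultures to give percent inhibition.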

[12] = NCI Yeast Anticancer Drug Screen. Data for the sgs1 strain (AID 173);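 also: 0% = growth of vehicle-only control cultures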; conditions: S. cerevisiae sgs1 mutant, stronger effect = higher value
Summary of the method: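 Compounds applied to genetically altered yeast; growth compared with vehicle-treated cultures to give % inhibition.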

[13] = NCI Yeast Anticancer Drug Screen. Data for the mlh1 rad18 strain (AID 175); conditions: S. cerevisiae mlh1 rad18 strain growth inhibition, stronger effect = higher value
Summary of the method: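 Cells of a genetically altered yeast strain, deficient in DNA damage repair, were treated with compound. Their growth was then compared with that of vehicle-treated cultures to give inhibition.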

[14] = NCI Yeast Anticancer Drug Screen. Data for the rad18 strain (AID 177); conditions: S. cerevisiae rad18 mutant growth inhibition, stronger effect = higher value
Summary of the method: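 Compounds are applied to a repair-deficient yeast strain, and growth is compared with that of vehicle-treated cultures to give percent inhibition.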

[15] = at 5.0 µM (retest, dose inferred, filed as 0.5)
[16] = at 50.0 µM (retest, dose inferred, filed as 5.0)

Structure (SMILES): CNC(=O)OCc1c(COC(=O)NC)c(C)n(-c2ccc(Cl)c(Cl)c2)c1C
- growth inhibition ([1]; at 1.2 µM): -51% (inactive)
- growth inhibition ([1]; at 3.7 µM): -53% (inactive)
- growth inhibition ([1]; at 11.0 µM): -54% (inactive)
- growth inhibition ([1]; at 33.0 µM): 97% (active)
- growth inhibition ([1]; at 100.0 µM): 99% (active)
- growth inhibition ([2]; at 1.2 µM): -35% (inactive)
- growth inhibition ([2]; at 3.7 µM): -40% (inactive)
- growth inhibition ([2]; at 11.0 µM): -14% (inactive)
- growth inhibition ([2]; at 33.0 µM): 98% (active)
- growth inhibition ([2]; at 100.0 µM): 99% (active)
- growth inhibition ([3]; at 1.2 µM): -37% (inactive)
- growth inhibition ([3]; at 3.7 µM): -34% (inactive)
- growth inhibition [3, 15]: 25% (inactive)
- growth inhibition ([3]; at 11.0 µM): -16% (inactive)
- growth inhibition ([3]; at 33.0 µM): 97% (active)
- growth inhibition [3, 16]: 97% (active)
- growth inhibition ([3]; at 50.0 µM): 89.6% (active)
- growth inhibition ([3]; at 100.0 µM): 97% (active)
- growth inhibition ([4]; at 1.2 µM): -27% (inactive)
- growth inhibition ([4]; at 3.7 µM): -22% (inactive)
- growth inhibition [4, 15]: 23% (inactive)
- growth inhibition ([4]; at 11.0 µM): -26% (inactive)
- growth inhibition ([4]; at 33.0 µM): 98% (active)
- growth inhibition [4, 16]: 98% (active)
- growth inhibition ([4]; at 50.0 µM): 90.8% (active)
- growth inhibition ([4]; at 100.0 µM): 99% (active)
- growth inhibition ([5]; at 1.2 µM): -38% (inactive)
- growth inhibition ([5]; at 3.7 µM): -16% (inactive)
- growth inhibition ([5]; at 11.0 µM): 25% (inactive)
- growth inhibition ([5]; at 33.0 µM): 98% (active)
- growth inhibition ([5]; at 100.0 µM): 98% (active)
- growth inhibition [6, 15]: 5% (inactive)
- growth inhibition [6, 16]: 23% (inactive)
- growth inhibition ([6]; at 50.0 µM): 89.5% (active)
- growth inhibition ([7]; at 1.2 µM): -30% (inactive)
- growth inhibition ([7]; at 3.7 µM): -4% (inactive)
- growth inhibition ([7]; at 11.0 µM): -1% (inactive)
- growth inhibition ([7]; at 33.0 µM): 46% (inactive)
- growth inhibition ([7]; at 100.0 µM): 94% (active)
- growth inhibition [8, 15]: 7% (inactive)
- growth inhibition [8, 16]: -10% (inactive)
- growth inhibition ([8]; at 50.0 µM): 84.5% (active)
- growth inhibition ([9]; at 1.2 µM): -31% (inactive)
- growth inhibition ([9]; at 3.7 µM): -36% (inactive)
- growth inhibition [9, 15]: 8% (inactive)
- growth inhibition ([9]; at 11.0 µM): -21% (inactive)
- growth inhibition ([9]; at 33.0 µM): 97% (active)
- growth inhibition [9, 16]: 9% (inactive)
- growth inhibition ([9]; at 50.0 µM): 87% (active)
- growth inhibition ([9]; at 100.0 µM): 98% (active)
- growth inhibition ([10]; at 1.2 µM): -48% (inactive)
- growth inhibition ([10]; at 3.7 µM): -37% (inactive)
- growth inhibition ([10]; at 11.0 µM): -58% (inactive)
- growth inhibition ([10]; at 33.0 µM): 91% (active)
- growth inhibition ([10]; at 100.0 µM): 97% (active)
- growth inhibition ([11]; at 1.2 µM): -26% (inactive)
- growth inhibition ([11]; at 3.7 µM): -10% (inactive)
- growth inhibition ([11]; at 11.0 µM): 10% (inactive)
- growth inhibition ([11]; at 33.0 µM): 97% (active)
- growth inhibition ([11]; at 100.0 µM): 97% (active)
- growth inhibition ([12]; at 1.2 µM): 3% (inactive)
- growth inhibition ([12]; at 3.7 µM): -4% (inactive)
- growth inhibition ([12]; at 11.0 µM): 1% (inactive)
- growth inhibition ([12]; at 33.0 µM): 97% (active)
- growth inhibition ([12]; at 100.0 µM): 98% (active)
- growth inhibition [13, 15]: 39% (inactive)
- growth inhibition [13, 16]: 98% (active)
- growth inhibition ([13]; at 50.0 µM): 92.3% (active)
- growth inhibition ([14]; at 1.2 µM): -32% (inactive)
- growth inhibition ([14]; at 3.7 µM): -33% (inactive)
- growth inhibition ([14]; at 11.0 µM): 1% (inactive)
- growth inhibition ([14]; at 33.0 µM): 97% (active)
- growth inhibition ([14]; at 100.0 µM): 98% (active)

Structure (SMILES): CCCCCCCCCCCC[N+](C)(C)C
- growth inhibition [3, 15]: -9% (inactive) and -3% (inactive) and 12% (inactive)
- growth inhibition [3, 16]: 98% (active) and 96% (active) and 99% (active)
- growth inhibition ([3]; at 50.0 µM): 49.9% (inactive) and 80.2% (active) and 39.5% (inactive)
- growth inhibition [4, 15]: -3% (inactive) and 0% (inactive) and 22% (inactive)
- growth inhibition [4, 16]: 99% (active) and 98% (active) and 100% (active)
- growth inhibition ([4]; at 50.0 µM): 53.3% (inactive) and 89.5% (active) and 92.2% (active)
- growth inhibition [6, 15]: -8% (inactive) and -3% (inactive) and 49% (inactive)
- growth inhibition [6, 16]: 98% (active) and 97% (active) and 99% (active)
- growth inhibition ([6]; at 50.0 µM): 49% (inactive) and 92.5% (active) and 48.6% (inactive)
- growth inhibition [8, 15]: 3% (inactive) and -1% (inactive) and 2% (inactive)
- growth inhibition [8, 16]: 97% (active) and 96% (active) and 99% (active)
- growth inhibition ([8]; at 50.0 µM): 71.8% (active) and -21.6% (inactive) and 66.2% (inactive)
- growth inhibition [9, 15]: 14% (inactive) and 9% (inactive) and 18% (inactive)
- growth inhibition [9, 16]: 95% (active) and 98% (active) and 100% (active)
- growth inhibition ([9]; at 50.0 µM): 57.2% (inactive) and 82.1% (active) and 97.2% (active)
- growth inhibition [13, 15]: -4% (inactive) and -5% (inactive) and 4% (inactive)
- growth inhibition [13, 16]: 96% (active) and 95% (active) and 99% (active)
- growth inhibition ([13]; at 50.0 µM): 83.3% (active) and 91% (active) and 80.5% (active)
